ABHD5-PLIN5 inh – ABHD5-PLIN5 interaction inhibitors, primary screen, cell lysate, split luciferase complementation, luminescence. Perilipin-5 (Homo sapiens) + 1-acylglycerol-3-phosphate O-acyltransferase ABHD5 (Homo …. Split G. princeps luciferase complementation, 4 h. inhibition, % at 4 µM. 360,000 tested, 0.78% active. AID 602281, 2012;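 active = inhibition above the mean inhibition across every tested compound plus 3 SD, cut at about 22% in these data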
Rtt109 HAT inh – inhibitors of C. albicans Rtt109/Vps75 HAT, primary screen, biochemical, ThioGlo CoA-SH fluorescence, plate reader. purified Rtt109/Vps75, 4 h. inhibition, % at 34.9 µM. 330,000 tested, 0.16% active. AID 540336, 2011;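 active = inhibition of at least 50% in every replicate; inconclusive = best replicate reaches 50% inhibition but some replicates fall short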
Target sequence (Q5AAJ8 whole entry, looked up): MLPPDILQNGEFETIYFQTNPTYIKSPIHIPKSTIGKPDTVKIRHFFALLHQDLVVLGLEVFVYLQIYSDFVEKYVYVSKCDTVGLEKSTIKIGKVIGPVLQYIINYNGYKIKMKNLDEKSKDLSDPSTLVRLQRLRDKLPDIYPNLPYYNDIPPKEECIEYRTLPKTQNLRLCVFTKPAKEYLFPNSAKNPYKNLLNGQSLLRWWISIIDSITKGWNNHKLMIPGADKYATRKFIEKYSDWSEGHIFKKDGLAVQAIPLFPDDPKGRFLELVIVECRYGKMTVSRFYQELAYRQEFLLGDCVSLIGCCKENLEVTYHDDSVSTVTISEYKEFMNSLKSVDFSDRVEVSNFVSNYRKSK
Myeloid diff 2 – induction of myeloid progenitor differentiation, primary screen, cell-based, flow cytometry, MLPCN library; AID 624256, 2012; ER-HoxA9 myeloid progenitors, lysozyme-GFP differentiation; calls only at 10 µM; 360,000 tested, 1% active;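 active = normalized GFP-positive differentiation at or above the plate's own cutoff, the solvent-only control mean plus 3 SD; inconclusive = no clear call, values can overlap the other calls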;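 note: cells exposed to compound for four days before flow analysis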
H9c2 protect – cardioprotection against H2O2-induced cell death, primary screen, uHTS, H9c2 cells, ATPLite luminescence | 360,000 tested, 0.63% active | protection from H2O2 cell death, % at 20 µM | H9c2 cardiomyocytes, H2O2 injury protection, 2 h;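 active = compounds giving at least 50% protection of heart cells from peroxide-induced death in the single-dose screen, raw or plate-pattern-corrected value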
DAGLB inhibitor – DAGLB lipase inhibitors, primary screen, biochemical, fluorescence, HTS; HEK293T DAGLB membrane lysate, EnzChek fluorogenic substrate; 340,000 tested, 0.059% active; inhibition, % at 5.17 µM; Diacylglycerol lipase-beta (Homo sapiens), Q8NCG7; in the data active = inhibition above about 34%
sPLA2-III inh – human group III sPLA2 inhibitors, primary screen, biochemical, QFRET, BODIPY PC-A2 liposome substrate | 370,000 tested, 0.56% active | inhibition, % at 12.2 µM | QFRET BODIPY PC-A2 liposome hydrolysis, fluorescence | AID 743126, 2013;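 active = inhibition above mean plus 3 SD of compounds lying within the high and low control bounds, cut at about 19% in these data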
ABHD5 PLIN5 conf – ABHD5-PLIN5 interaction inhibitors, confirmation, biochemical, luminescence; inhibition, % at 4 µM; 2,200 tested, 67% active; shares compounds with ABHD5-PLIN5 inh; in the data active = inhibition above about 23%
HNF4 counter – HNF4 dimerization inhibitors, counter-screen for ABHD5-PLIN5 interaction inhibitor project, biochemical, split-luciferase complementation, luminescence; inhibition, % at 4 µM; 2,200 tested, 77% active; shares compounds with ABHD5-PLIN5 inh;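 active = mean inhibition across replicate wells exceeding the computed hit threshold, cut at about 13% in these data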;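 note: light from luciferase halves that rejoin when HNF4 fusion proteins dimerize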
Each line names hits and unclear results; the compound was inactive in the other large screens (follow-up assays come after a bar, where shown). Compounds with a hit are over-represented: about 2.9% of the library has one in this group of screens.

O=C(/C=C/c1ccc(F)cc1)c1ccccc1Br	ABHD5-PLIN5 inh 55.6 | ABHD5 PLIN5 conf 96.3 | HNF4 counter 88.1
Nc1ccccc1SSc1ccccc1N	ABHD5-PLIN5 inh 60.2 | ABHD5 PLIN5 conf 88.4 | HNF4 counter 104.2
CC(=O)Nc1ccc(S(=O)(=O)Oc2cccc(/C=C3\SC(N)=NC3=O)c2)cc1	ABHD5-PLIN5 inh 28.1 | ABHD5 PLIN5 conf 34.6 | HNF4 counter 22.4
CCN(CC)CCOC(c1ccccc1)c1ccc(C)cc1 (stereo unspecified)	none
Cc1nc2scc(-c3ccco3)c2c(=O)n1/N=C/N(C)C	ABHD5-PLIN5 inh 43 | ABHD5 PLIN5 conf inactive | HNF4 counter 29
CCCCCC(=O)N1C[C@@H](O)[C@H](n2cc(C3CC3)nn2)C[C@@H]1c1ccc(Cl)cc1	none (no result: Rtt109 HAT inh)
COc1ccccc1C1=CC(=O)C[C@H](c2ccc3c(c2)OCO3)C1	none
COc1cc(N2C(=O)C=CC2=O)ccc1N1C(=O)C=CC1=O	ABHD5-PLIN5 inh 51.9 | ABHD5 PLIN5 conf 75.5 | HNF4 counter 111.1
Cn1c(NCCN(CCO)CCCc2ccc([N+](=O)[O-])cc2)cc(=O)n(C)c1=O	ABHD5-PLIN5 inh 29.8 | ABHD5 PLIN5 conf inactive | HNF4 counter inactive
CN(Cc1ccccc1)C(c1cc2ccccc2o1)c1nnnn1C(C)(C)C (stereo unspecified)	none (no result: Rtt109 HAT inh, H9c2 protect, DAGLB inhibitor)
CSc1nnc(NC(=O)c2nc(S(=O)(=O)Cc3cccc(C)c3)ncc2Cl)s1	ABHD5-PLIN5 inh 29.9, Rtt109 HAT inh inconclusive, Myeloid diff 2 inconclusive | ABHD5 PLIN5 conf 85.5 | HNF4 counter 56.0
COc1cc(C(=O)N2CCC(N3CCN(C)CC3)CC2)ccc1Nc1ncc2c(n1)N(C)c1ccccc1C(=O)N2C	none (no result: ABHD5-PLIN5 inh, Rtt109 HAT inh, Myeloid diff 2, H9c2 protect, DAGLB inhibitor)
Cc1cccc(CS(=O)(=O)c2ncc(Cl)c(C(=O)Nc3nnc(C(C)C)s3)n2)c1	ABHD5-PLIN5 inh 51.7, Myeloid diff 2 inconclusive (no result: sPLA2-III inh) | ABHD5 PLIN5 conf 90.3 | HNF4 counter 58.7
COc1cccc(CNC(=O)COc2ccc(C(=O)c3ccccc3)cc2)c1	none (no result: Rtt109 HAT inh)
Cc1cc(Br)cn2c(Cc3ccccc3)c(-c3ccco3)nc12	ABHD5-PLIN5 inh 29.9 (no result: Rtt109 HAT inh, DAGLB inhibitor) | ABHD5 PLIN5 conf 29.7 | HNF4 counter 45.0
O=C(CCCN1C(=O)S/C(=C\C=C\c2ccccc2)C1=O)Nc1ccc(C(=O)O)cc1	ABHD5-PLIN5 inh 34.2 | ABHD5 PLIN5 conf inactive | HNF4 counter 19.5
S=c1[nH]nc(COc2ccc(Cl)cc2)n1Cc1ccco1	none
C=CCOc1ccccc1C(=O)/C=C1/C(=O)Nc2ccccc21	ABHD5-PLIN5 inh 84.6, Myeloid diff 2 inconclusive | ABHD5 PLIN5 conf 95.3 | HNF4 counter 96.6
Cc1cccc(C)c1NC(=O)C[N+](C)(C)CC(O)COc1cccc2ccccc12 (stereo unspecified)	ABHD5-PLIN5 inh 46.7 | ABHD5 PLIN5 conf 34.1 | HNF4 counter 17.5
CC1(C(=O)Nc2cccc(C(F)(F)F)c2)Cc2c(-c3ccc4c(c3)OCO4)ccnc2O1 (stereo unspecified)	none (no result: Rtt109 HAT inh, DAGLB inhibitor)
NC(=O)COc1ccc(C(=O)/C=C2/C(=O)Nc3ccccc32)cc1	ABHD5-PLIN5 inh 53.9 | ABHD5 PLIN5 conf 55.5 | HNF4 counter 88.9
CCn1c(SCC(=O)N/N=C/C=C/c2ccco2)nnc1-c1ccccc1	ABHD5-PLIN5 inh 30.6 | ABHD5 PLIN5 conf 24.0 | HNF4 counter 44.4
Cc1ccc(CC2(OCCN(C)C)CCC(C(C)(C)C)CC2)cc1 (stereo unspecified)	ABHD5-PLIN5 inh 26, Myeloid diff 2 inconclusive | ABHD5 PLIN5 conf 30 | HNF4 counter inactive
CC(C)/C=C1\CC/C(=C\c2cccnc2)C1=O	ABHD5-PLIN5 inh 39.1 | ABHD5 PLIN5 conf 74.7 | HNF4 counter 58.0
Cc1ccc(-c2csc3nc(C)n(-n4c(C)ccc4C)c(=O)c23)o1	ABHD5-PLIN5 inh 52 | ABHD5 PLIN5 conf 25 | HNF4 counter 54
Cn1cc(S(=O)(=O)NCc2ccc(Cl)cc2)c(=O)n(C)c1=O	none
N#Cc1ccccc1OCc1cn(CC(=O)c2ccc(O)cc2)nn1	ABHD5-PLIN5 inh 30.6 | ABHD5 PLIN5 conf 66.4 | HNF4 counter 39.1
N#Cc1c(-c2ccc(Cl)cc2)ccn2nc(CCC(=O)O)nc12	none
O=C(NCc1ccc(F)cc1)C(c1ccccc1)c1ccccc1	none
O=C1/C(=C\c2cccnc2)CCc2ccccc21	none
CCCCNC(=O)c1cc2c(C)cc(C)cc2[nH]1	none
COC(=O)c1cc(=O)n(Cc2cccs2)c(=Nc2ccccc2)s1	none
CCC(C)N(C(=O)COC(=O)CSc1ccc(C)c(C)c1)C1CCS(=O)(=O)C1 (stereo unspecified)	none
COc1ccc(C(=O)N2CCC3(CC2)NCCc2[nH]cnc23)cc1OC	none
C[C@@H](O)Cc1cn(CC(=O)NCCCCCCCCCCC(=O)N2CCNCC2)nn1	none
O=C(O)Cn1c2ccccc2c2ccccc21	none
C#CCN(C[C@@H]1[C@@H](OC(=O)NCc2ccc(OC)c(OC)c2)[C@@H](OC(=O)NCc2ccc(OC)c(OC)c2)Cn2c(=O)ccc(=O)n21)S(=O)(=O)c1ccc(C)cc1	ABHD5-PLIN5 inh 45.9 (no result: Rtt109 HAT inh) | ABHD5 PLIN5 conf 61.9 | HNF4 counter 20.9
O=C(C[n+]1cccc(/C=N/O)c1)N1CCCCCC1	none
C=C1C(=O)[C@@]23[C@H](O)C[C@@H]4C(C)(C)CC[C@H](O)[C@]4(C)[C@@H]2C[C@H](O)[C@@H]1[C@H]3O	ABHD5-PLIN5 inh 80.2 | ABHD5 PLIN5 conf 89.2 | HNF4 counter 98.7
COc1ccc(NC(=O)CCCc2ccccc2)cc1OC	none
